Earlier results, collected in PubChem BioAssay AID977611.
The whole screen tested about 3,900 compounds, of which about 3,900 (100%) were called active. Cut-off not given; nearly all actives show Kd up to about 4200 µM. So high a share suggests a set chosen from earlier hits. The list shows a part of the results. Where a SMILES comes first, the peptide text is derived from it. Non-standard residues stand in square brackets, D forms with d. Square brackets hold non-standard residues; d marks the D form. Residues, ends and D or L forms follow the SMILES beside them. Peptide text beside a SMILES is read from it. [ ]: non-standard residue; d: D form. Orn(CH(NH2)2) = NC(N)NCCC[C@H](N)C(=O)O; Nva = CCC[C@H](N)C(=O)O

Assay: PubChem AID 977611
Settings: PDB protein-ligand complexes, literature Kd

H-SEAAASTAVVIA-OH
Kd (protein: human antithrombin, PDB entry 1br8): 18 µM (active)

CC[C@H](C)[C@H](NC(=O)[C@H](CC(C)C)NC(=O)[C@H](CCCCN)NC(=O)[C@H](CCC(N)=O)NC(=O)[C@@H](N)CCC(=O)O)C(=O)N[C@@H](CO)C(=O)N[C@@H](CCC(=O)O)C(=O)N[C@@H](CCC(=O)O)C(=O)N[C@@H](CC(=O)O)C(=O)N[C@@H](CC(C)C)C(=O)N[C@@H](CC(N)=O)C(=O)O (H-EQKLISEEDLN-OH)
Kd (protein: Monoclonal anti-c-myc antibody 9E10, PDB entry 2or9): 0.5 µM (active)

CC[C@H](C)[C@H](NC(=O)[C@H](CCC(=O)O)NC(=O)[C@H](C)NC(=O)[C@H](CCC(N)=O)NC(=O)[C@H](CO)NC(=O)[C@H](CC(C)C)NC(=O)[C@@H](NC(=O)[C@@H](N)CO)[C@@H](C)CC)C(=O)N[C@@H](CC(=O)O)C(=O)N[C@@H](C)C(=O)N[C@@H](CC(C)C)C(=O)N[C@@H](CC(C)C)C(=O)N[C@@H](CC(N)=O)C(=O)O (H-SILSQAEIDALLN-OH)
Kd (protein: double mutant Chemotaxis protein cheYD13K Y106W, PDB entry 1u8t): 55 µM (active)

Cn1c(CNc2ccc(C(=N)N)cc2)nc2cc(C(=O)N(CCC(=O)O)c3ccccn3)ccc21
Kd (protein: humanized anti dabigatran Fab, PDB entry 4jn2): 2.1e-06 µM (active)

CCC1=CNN2C(NCc3ccc[n+]([O-])c3)CC(N3CCCC[C@H]3CCO)NC12 (some centres not stated)
Kd (protein: Bromodomain testis-specific protein, PDB entry 4kcx): 37 µM (active)

CCCCCCCC(=O)O[C@@H]1[C@@H](OC(=O)[C@@H](C)CC)[C@@H](C)[C@H]2[C@H]1[C@@](C)(OC(C)=O)C[C@H](O[C@@H](O)CCC)[C@@]1(O[C@H](O)CCC)[C@H]2O[C@@H](O)[C@@]1(C)O
Kd (protein: SERCA1a, PDB entry 4j2t): 0.011 µM (active)

CSCC[C@H](NC(=O)[C@H](CC(C)C)NC(=O)[C@H](C)NC(=O)[C@@H](NC(=O)[C@H](CC(N)=O)NC(=O)[C@H](CO)NC(=O)CNC(=O)[C@H](CCCNC(N)N)NC(=O)[C@H](CCCNC(N)N)NC(=O)[C@H](CCC(=O)O)NC(=O)[C@H](CCC(N)=O)NC(=O)[C@H](CC(C)C)NC(=O)[C@@H](N)CCCNC(N)N)C(C)C)C(=O)N[C@@H](CC(C)C)C(=O)N[C@@H](CC(=O)O)C(=O)N[C@@H](CS)C(=O)O (H-[Orn(CH(NH2)2)]LQE[Orn(CH(NH2)2)][Orn(CH(NH2)2)]GSNVALMLDC-OH)
Kd (protein: Mitogen-activated protein kinase 1, PDB entry 2gph): 5 µM (active)

CC[C@H](C)[C@H](NC(=O)[C@H](CCSC)NC(=O)CNC(=O)[C@H](CCCNC(N)N)NC(=O)[C@@H](N)CCC(N)=O)C(=O)O (H-Q[Orn(CH(NH2)2)]GMI-OH)
Kd (protein: Response regulator aspartate phosphatase F, PDB entry 4i9c): 3.1 µM (active)

CC[C@H](C)[C@H](NC(=O)[C@H](CC(=O)O)NC(=O)[C@H](CCC(=O)O)NC(=O)[C@H](CC(C)C)NC(=O)CNC(=O)[C@H](C)NC(=O)[C@H](C)N)C(=O)N[C@H](C(=O)N[C@@H](CCCNC(N)N)C(=O)N[C@@H](CCCCN)C(=O)N[C@@H](C)C(=O)N[C@@H](CC(C)C)C(=O)N[C@@H](CCSC)C(=O)NCC(=O)N[C@H](C=O)CO)[C@@H](C)CC (H-AAGLEDII[Orn(CH(NH2)2)]KALMGS-aldehyde)
Kd (protein: Glucocorticoid receptor, PDB entry 3h52): 14 µM (active)

CC(C)C[C@H](NC(=O)CNC(=O)[C@H](CC(C)C)NC(=O)[C@@H](NC(=O)[C@H](CC(C)C)NC(=O)[C@H](CCC(N)=O)NC(=O)[C@@H](N)CCCNC(N)N)C(C)C)C(=O)O (HELM PEPTIDE1{[NC(N)NCCC[C@H](N)C(=O)[*:2]].Q.L.V.L.G.L}$$$$V2.0)
Kd (protein: DNA polymerase III, PDB entry 1ok7): 1.2 µM (active)

CC[C@H](C)[C@H](NC(=O)[C@H](CCC(=O)O)NC(=O)[C@H](CCC(=O)O)NC(=O)[C@@H](N)CC(=O)O)C(=O)N[C@@H](CCC(=O)O)C(=O)N[C@@H](CCCNC(N)N)C(=O)N[C@@H](CCC(N)=O)C(=O)N[C@@H](CC(C)C)C(=O)N[C@@H](CCCCN)C(=O)N[C@@H](C)C(=O)N[C@@H](CC(C)C)C(=O)NCC(=O)N[C@H](C(=O)N[C@@H](CC(=O)O)C(=O)O)C(C)C (H-DEEIE[Orn(CH(NH2)2)]QLKALGVD-OH)
Kd (protein: Vacuolar protein sorting-associating protein 4B, PDB entry 2jqk): 402 µM (active)

CC[C@H](C)[C@H](NC(=O)[C@@H](N)CCCNC(N)N)C(=O)N[C@@H](CO)C(=O)N[C@@H](C)C(=O)N[C@@H](CC(=O)O)C(=O)N[C@@H](C)C(=O)N[C@@H](CCSC)C(=O)N[C@@H](CCSC)C(=O)N[C@@H](CCC(N)=O)C(=O)N[C@@H](C)C(=O)N[C@@H](CC(C)C)C(=O)N[C@@H](CC(C)C)C(=O)NCC(=O)N[C@@H](C)C(=O)N[C@@H](CCCNC(N)N)C(=O)N[C@@H](C)C(=O)N[C@@H](CCCCN)C(=O)O (H-[Orn(CH(NH2)2)]ISADAMMQALLGA[Orn(CH(NH2)2)]AK-OH)
Kd (protein: Regulatory Domain of Human Cardiac Troponin C and Ca2+, PDB entry 2krd): 2000 µM (active) | Kd (protein: human Cardiac Troponin-C(cNTnCCa2+), PDB entry 1mxl): 154 µM (active)

CC[C@H](C)[C@H](NC(=O)[C@H](C)NC(=O)[C@H](CC(C)C)NC(=O)[C@H](CCC(N)=O)NC(=O)[C@H](CCCNC(N)N)NC(=O)CNC(=O)[C@@H](NC(=O)[C@H](CCC(N)=O)NC(=O)CN)C(C)C)C(=O)N[C@H](C(=O)NCC(=O)N[C@@H](CC(=O)O)C(=O)N[C@@H](CC(=O)O)C(=O)N[C@H](C(=O)N[C@@H](CC(N)=O)C(=O)N[C@@H](CCCNC(N)N)C(=O)O)[C@@H](C)CC)[C@@H](C)CC
Kd (protein: BCL-XL, PDB entry 1bxl): 0.34 µM (active)

CSCC[C@H](NC(=O)CNC(=O)[C@H](C)NC(=O)[C@@H](N)CCC(=O)O)C(=O)N[C@H](C(=O)N[C@@H](CC(C)C)C(=O)NCC(=O)N[C@@H](C)C(=O)N[C@@H](CCCNC(N)N)C(=O)N[C@@H](CCCCN)C(=O)N[C@@H](CC(C)C)C(=O)N[C@@H](CCCCN)C(=O)N[C@@H](CCCCN)C(=O)N[C@@H](CC(C)C)C(=O)NCC(=O)O)[C@@H](C)O (H-EAGMTLGA[Orn(CH(NH2)2)]KLKKLG-OH)
Kd (protein: Importin subunit alpha-2, PDB entry 3btr): 5 µM (active)

COc1ccc2c(c1OC)CN(C)c1c-2ccc2cc3c(cc12)OCO3
Kd (protein: Chitinase A, PDB entry 3arw): 0.7 µM (active)

O=C(O)[C@@H]1COc2ccccc2O1
Kd (protein: Pantothenate synthetase (T2A, E77G mutation), PDB entry 4de5): 700 µM (active) | Kd (protein: Pantothenate synthetase (T2A, E77G mutation), PDB entry 4g5f): 900 µM (active)

CC(C)C[C@H](NC(=O)[C@H](CCC(N)=O)NC(=O)[C@H](CS)NC(=O)[C@H](CO)NC(=O)[C@@H](N)CC(C)C)C(=O)N[C@@H](Cc1ccc(O)cc1)C(=O)N[C@@H](CCC(N)=O)C(=O)N[C@@H](CCCNC(N)N)C(=O)O (H-LSCQLYQ[Orn(CH(NH2)2)]-OH)
Kd (protein: Thymidylate synthase, PDB entry 3n5e): 0.151 µM (active)

CC(=O)NCCCC[C@H](NC(=O)[C@H](CCCNC(N)N)NC(=O)CNC(=O)[C@H](Cc1ccc(O)cc1)NC(=O)[C@@H](N)CO)C(=O)N[C@@H](CCCCN)C(=O)N[C@@H](CCCNC(N)N)C(=O)N[C@@H](CCCNC(N)N)C(=O)N[C@@H](CCC(N)=O)C(=O)N[C@@H](CCCNC(N)N)C(=O)N[C@@H](CS)C(=O)O (H-SYG[Orn(CH(NH2)2)]K(Ac)K[Orn(CH(NH2)2)][Orn(CH(NH2)2)]Q[Orn(CH(NH2)2)]C-OH)
Kd (protein: p300/CBP-associated factor (PCAF), PDB entry 1jm4): 10 µM (active)

CC(C)C[C@H](NC(=O)[C@H](CCCNC(N)N)NC(=O)[C@H](CCC(N)=O)NC(=O)[C@H](Cc1ccc(O)cc1)NC(=O)[C@@H](N)CC(=O)O)C(=O)O (H-DYQ[Orn(CH(NH2)2)]L-OH)
Kd (protein: AP-3 complex subunit mu-1, PDB entry 4ikn): 14 µM (active)

H-AEDDVE-OH
Kd (protein: AH RECEPTOR-INTERACTING PROTEIN, PDB entry 4apo): 12.3 µM (active)

CSCC[C@H](N)C(=O)N[C@@H](C)C(=O)N[C@@H](CO)C(=O)O (H-Met-Ala-Ser-OH)
Kd (protein: human-like mitochondrial peptide deformylase (G47C, L112E mutant), PDB entry 4je8): 6.1 µM (active)

CC(C)[C@H](NC(=O)[C@H](CC(=O)O)NC(=O)[C@@H](NC(=O)[C@H](CC(=O)O)NC(=O)[C@H](CO[P+](O)(O)O)NC(=O)[C@@H](N)CC(=O)O)[C@@H](C)O[P+](O)(O)O)C(=O)N[C@@H](CCC(=O)O)C(=O)N[C@@H](CCC(=O)O)C(=O)O
Kd (protein: DNA topoisomerase 2-binding protein 1, PDB entry 3ueo): 94 µM (active)

CSCC[C@H](NC(=O)[C@H](CCCNC(N)N)NC(=O)[C@H](CO)NC(=O)[C@H](C)N)C(=O)N[C@@H](CCC(=O)O)C(=O)N[C@@H](CCC(=O)O)C(=O)N[C@H](C(=O)N[C@@H](CC(=O)O)C(=O)O)C(C)C (H-AS[Orn(CH(NH2)2)]MEEVD-OH)
Kd (protein: Protein UNC-45, PDB entry 4i2z): 13.5 µM (active)

CCC[C@H](NC(=O)[C@@H](N)CO)C(=O)N[C@@H](CCSC)C(=O)N[C@@H](C)C(=O)N[C@@H](CCC(=O)O)C(=O)N[C@H](C(=O)N[C@@H](CC(=O)O)C(=O)O)C(C)C (H-S[Nva]MAEVD-OH)
Kd (protein: AH RECEPTOR-INTERACTING PROTEIN, PDB entry 4aif): 14.4 µM (active)

CC(=O)N[C@@H](CC(=O)O)C(=O)N[C@@H](CCC(=O)O)C(=O)N[C@H](C(=O)N[C@@H](CC(=O)O)[C@@H](C)O)C(C)C
Kd (protein: Procaspase-3 (D175A mutation), PDB entry 4jr0): 0.0063 µM (active)

CSCC[C@H](NC(=O)[C@H](CCC(=O)O)NC(=O)[C@@H](NC(=O)[C@H](CC(=O)O)NC(=O)[C@H](C)N)[C@@H](C)O)C(=O)N[C@@H](CCC(=O)O)C(=O)N[C@@H](CCC(=O)O)C(=O)N[C@H](C(=O)N[C@@H](CC(=O)O)C(=O)O)C(C)C (H-ADTEMEEVD-OH)
Kd (protein: TPR repeat-containing protein associated with Hsp90, PDB entry 2lsv): 5.41 µM (active)

CC(C)C[C@H](NC(=O)[C@H](CCC(=O)O)NC(=O)CNC(=O)[C@@H](NC(=O)[C@H](CO[P+](O)(O)O)NC(=O)[C@@H]1CCCN1C(=O)[C@H](CC(=O)O)NC(=O)[C@@H](NC(=O)[C@H](CCC(=O)O)NC(=O)[C@@H](N)CCCCN)C(C)C)[C@@H](C)O)C(=O)N[C@@H](CCC(N)=O)C(=O)O
Kd (protein: Kelch-like ECH-associated protein 1, PDB entry 3wdz): 0.12 µM (active)

CSCC[C@H](NC(=O)[C@@H]1CCCN1C(=O)[C@@H](N)[C@@H](C)O)C(=O)N[C@H](C(=O)N[C@@H](CC(N)=O)C(=O)N[C@@H](CCCNC(N)N)C(=O)N[C@@H](CCC(=O)O)C(=O)N[C@@H](CC(N)=O)C(=O)N[C@@H](CCCCN)C(=O)O)C(C)C (H-TPMVN[Orn(CH(NH2)2)]ENK-OH)
Kd (protein: STAM2 SH3 domain, PDB entry 1uj0): 27 µM (active)

CC(C)C[C@H](NC(=O)[C@H](CCCNC(N)N)NC(=O)[C@@H](N)CCCNC(N)N)C(=O)N[C@@H](CCC(N)=O)C(=O)N[C@@H](CCCCN)C(=O)NCC(=O)N[C@@H](CC(N)=O)C(=O)N[C@@H](CC(C)C)C(=O)N1CCC[C@H]1C(=O)N[C@H](C(=O)N[C@@H](CCCNC(N)N)C(=O)O)C(C)C (H-[Orn(CH(NH2)2)][Orn(CH(NH2)2)]LQKGNLPV[Orn(CH(NH2)2)]-OH)
Kd (protein: ERK2, PDB entry 2fys): 44 µM (active)

CSCC[C@H](NC(=O)[C@H](CCCCN)NC(=O)[C@H](CCC(=O)O)NC(=O)[C@H](CCCCN)NC(=O)[C@H](CCCNC(N)N)NC(=O)[C@@H]1CCCN1C(=O)[C@@H]1CCCN1C(=O)[C@@H](NC(=O)[C@H](CC(C)C)NC(=O)[C@@H]1CCCN1C(=O)[C@@H]1CCCN1C(=O)[C@H](CCC(N)=O)NC(=O)CN)C(C)C)C(=O)N[C@@H](CCCNC(N)N)C(=O)NCC(=O)N[C@@H](CCCCN)C(=O)O (H-GQPPLVPP[Orn(CH(NH2)2)]KEKM[Orn(CH(NH2)2)]GK-OH)
Kd (protein: Grb2-related adaptor protein 2(SH3 domain), PDB entry 1uti): 2.4 µM (active)
